Reference: the supplement of paper PMC10849652
Of roughly 8,800 targets only a part is listed; those with a hit were picked by preference. About 0.5% of all pairs of compound and target were hits.

Key:
Assay in all cases: log2 fold change, soluble protein after heating vs DMSO (PISA); higher = thermal stabilisation; K562 lysate, 10 uM; active = over 0.2 and 3.5 SD of the protein, either way, in both replicates (recomputed)
[1] = compound: CS(=O)(=O)CCNCc1ccc(-c2ccc3ncnc(Nc4ccc(OCc5cccc(F)c5)c(Cl)c4)c3c2)o1 [lapatinib]
Procedure, shortened: (§1)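 Log-two fold change in thermal stability relative to solvent controls is reported from duplicates. For each sample, crude K562 extract from dounce-homogenised pellets in PBS pH 7.4 with 1 mM MgCl2, at 1 mg/mL protein, was treated with 10 μM compound for 30 min. Aliquots heated for 3 min across 48°C-58°C were pooled, brought to 0.5% NP-40 at 4°C and cleared at 21,000xg for 90 min. The supernatant was quantified by TMTpro 16plex LC-MS/MS with channel sums equalised.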

[2] = compound: CS(=O)(=O)N1CCN(Cc2cc3nc(-c4cccc5[nH]ncc45)nc(N4CCOCC4)c3s2)CC1 [pictilisib]
Procedure, shortened: as §1

[3] = compound: C[C@@H](Oc1cc(-c2cnn(C3CCNCC3)c2)cnc1N)c1c(Cl)ccc(F)c1Cl [crizotinib]
Procedure, shortened: as §1

[4] = compound: C[C@H](C1=CC=C(C=C1)C(=O)NC2=C3C=CNC3=NC=C2)N
Procedure, shortened: as §1

[5] = compound: C[C@H](Nc1ncnc2nc[nH]c12)c1cc2cccc(Cl)c2c(=O)n1-c1ccccc1 [duvelisib]
Procedure, shortened: as §1

[6] = compound: Cc1cc(Nc2cc(CN3CCOCC3)c3nc(C)c(Cc4ccc(Cl)cc4F)n3n2)n[nH]1 [gandotinib]
Procedure, shortened: as §1

[7] = compound: Cc1cc(Nc2cc(N3CCN(C)CC3)nc(Sc3ccc(NC(=O)C4CC4)cc3)n2)n[nH]1 [tozasertib]
Procedure, shortened: as §1

[8] = compound: Cc1ccc(-n2nc(C(C)(C)C)cc2NC(=O)Nc2ccc(OCCN3CCOCC3)c3ccccc23)cc1 [doramapimod]
Procedure, shortened: as §1

[9] = compound: Cc1ccc(NC(=O)c2ccc(CN3CC[C@H](N(C)C)C3)c(C(F)(F)F)c2)cc1Nc1nccc(-c2cncnc2)n1 [bafetinib]
Procedure, shortened: as §1

[10] = compound: Cc1cccc(CC(=O)N2CCc3c2ccc(-c2cn(C)c4ncnc(N)c24)c3F)n1
Procedure, shortened: as §1

[11] = compound: Cc1cn(-c2cc(NC(=O)c3ccc(C)c(Nc4nccc(-c5cccnc5)n4)c3)cc(C(F)(F)F)c2)cn1 [nilotinib]
Procedure, shortened: as §1

[12] = compound: Cc1nc(Nc2n[nH]c3c2CN(C(=O)N[C@H](CN(C)C)c2ccccc2)C3(C)C)c2sccc2n1
Procedure, shortened: as §1

[13] = compound: Cc1nc(Nc2ncc(C(=O)Nc3c(C)cccc3Cl)s2)cc(N2CCN(CCO)CC2)n1 [dasatinib]
Procedure, shortened: as §1

[14] = compound: Cc1ncc(-c2ccnc(Nc3ccc(S(C)(=O)=O)cc3)n2)n1C(C)C
Procedure, shortened: as §1

[15] = compound: Cn1cc(-c2ccc3c(c2)CCN3C(=O)Cc2cccc(C(F)(F)F)c2)c2c(N)ncnc21
Procedure, shortened: as §1

[16] = compound: Cn1cc(CNCC2CCN(c3ncc(C(=O)NO)cn3)CC2)c2ccccc21 [quisinostat]
Procedure, shortened: as §1

[17] = compound: Cn1cncc1[C@@](N)(c1ccc(Cl)cc1)c1ccc2c(c1)c(-c1cccc(Cl)c1)cc(=O)n2C [tipifarnib]
Procedure, shortened: as §1

[18] = compound: NC(=O)Nc1cc(-c2cccc(F)c2)sc1C(=O)N[C@H]1CCCNC1
Procedure, shortened: as §1

[19] = compound: NC(=O)c1cnc(N[C@@H]2CCCC[C@@H]2N)nc1Nc1cccc(-n2nccn2)c1
Procedure, shortened: as §1

[20] = compound: NC1(c2ccc(-c3nc4ccn5c(=O)[nH]nc5c4cc3-c3ccccc3)cc2)CCC1
Procedure, shortened: as §1

Measured: log2 fold change

HSPA8 (UniProt E9PK54)
inactive: [1] -0.067 | [2] -0.013 | [3] 0.051 | [4] -0.025 | [5] 0.004 | [6] 0.058 | [7] 0.067 | [8] 0.011 | [9] 0.026 | [10] 0.046 | [11] 0.023 | [12] -0.053 | [13] -0.024 | [14] -0.021 | [15] -0.032 | [16] -0.093 | [17] -0.01 | [18] 0.113 | [19] -0.033 | [20] 0.004

HSPB1 (UniProt P04792)
Sequence of UniProt P04792 (P04792 whole entry, looked up): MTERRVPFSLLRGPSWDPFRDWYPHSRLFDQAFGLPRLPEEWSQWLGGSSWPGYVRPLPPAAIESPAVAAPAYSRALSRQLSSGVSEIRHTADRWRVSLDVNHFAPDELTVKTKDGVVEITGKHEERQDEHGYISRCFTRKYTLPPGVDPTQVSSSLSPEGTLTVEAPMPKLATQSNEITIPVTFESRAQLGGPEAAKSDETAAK
inactive: [1] -0.017 | [2] -0.013 | [3] 0.036 | [4] 0.008 | [5] 0.014 | [6] -0.018 | [7] -0.017 | [9] -0.031 | [10] -0.021 | [11] -0.001 | [12] 0.003 | [13] -0.032 | [14] 0.012 | [15] 0.015 | [16] 0.025 | [17] -0.006 | [18] 0.006 | [19] 0 | [20] 0.006
active: [8] -0.31

GMPS (UniProt P49915)
inactive: [1] -0.008 | [2] -0.014 | [3] 0.007 | [4] 0.115 | [5] 0.006 | [6] -0.071 | [7] -0.001 | [8] -0.036 | [9] -0.012 | [10] -0.032 | [11] -0.006 | [12] -0.019 | [13] -0.016 | [14] 0 | [15] 0 | [16] 0.041 | [17] -0.008 | [18] 0.001 | [19] 0.001 | [20] 0.009

GSK3B isoform 2 (UniProt P49841)
Sequence of UniProt P49841 (P49841 whole entry, looked up): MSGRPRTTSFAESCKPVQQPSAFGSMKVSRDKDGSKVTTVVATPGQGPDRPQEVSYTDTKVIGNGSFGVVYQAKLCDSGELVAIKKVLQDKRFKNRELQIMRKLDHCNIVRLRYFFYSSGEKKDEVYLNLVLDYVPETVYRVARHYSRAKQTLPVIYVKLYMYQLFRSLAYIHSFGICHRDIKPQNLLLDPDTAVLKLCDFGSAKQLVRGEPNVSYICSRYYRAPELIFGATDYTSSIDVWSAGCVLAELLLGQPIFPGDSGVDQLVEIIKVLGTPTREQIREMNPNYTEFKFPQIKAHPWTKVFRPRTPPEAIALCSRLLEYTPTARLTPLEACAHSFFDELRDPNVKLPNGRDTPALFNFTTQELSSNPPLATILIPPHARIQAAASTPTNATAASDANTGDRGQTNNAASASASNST
active: [14] 0.64
inactive: [1] -0.083 | [2] 0.191 | [3] 0.003 | [4] 0.018 | [5] -0.02 | [6] 0.59 | [7] -0.078 | [8] 0.03 | [9] -0.041 | [10] -0.06 | [11] -0.06 | [12] 0.576 | [13] -0.023 | [15] -0.028 | [16] -0.084 | [17] 0.003 | [18] 0 | [19] 0.061 | [20] -0.039

HNRNPL (UniProt P14866)
inactive: [1] 0.005 | [2] -0.02 | [3] -0.042 | [4] 0.018 | [5] 0.03 | [6] -0.081 | [7] -0.011 | [8] -0.018 | [9] 0.004 | [10] -0.016 | [11] -0.011 | [12] -0.015 | [13] -0.036 | [14] 0.013 | [15] 0.068 | [16] -0.07 | [17] 0.012 | [18] 0.042 | [19] -0.001 | [20] 0.022

KBTBD4 isoform 2 (UniProt Q9NVX7)
inactive: [1] 0.03 | [2] -0.015 | [3] -0.038 | [4] -0.075 | [5] 0.056 | [6] 0.109 | [7] -0.068 | [8] -0.023 | [9] -0.013 | [10] 0.047 | [11] 0.063 | [12] -0.019 | [13] -0.017 | [14] -0.086 | [15] -0.022 | [16] -0.038 | [17] 0.154 | [18] 0.086 | [19] -0.018 | [20] -0.039

GTF3C3 (UniProt Q9Y5Q9)
inactive: [1] -0.043 | [2] -0.051 | [3] -0.093 | [4] -0.108 | [5] 0.017 | [6] -0.037 | [7] 0.009 | [8] 0.012 | [9] -0.045 | [10] 0.084 | [11] 0.035 | [12] 0.052 | [13] 0.008 | [14] -0.026 | [15] 0.009 | [16] -0.134 | [17] -0.057 | [18] 0.031 | [19] 0.009 | [20] -0.084

INTS3 (UniProt Q68E01)
inactive: [1] -0.05 | [2] -0.005 | [3] -0.016 | [4] 0.02 | [5] -0.005 | [6] -0.104 | [7] 0.018 | [8] 0.106 | [9] -0.07 | [10] -0.052 | [11] -0.007 | [12] 0.007 | [13] -0.05 | [14] -0.045 | [15] 0.005 | [16] -0.038 | [17] 0.09 | [18] 0.028 | [19] -0.002 | [20] -0.028

GPX4 (UniProt P36969)
Sequence of UniProt P36969 (P36969 whole entry, looked up): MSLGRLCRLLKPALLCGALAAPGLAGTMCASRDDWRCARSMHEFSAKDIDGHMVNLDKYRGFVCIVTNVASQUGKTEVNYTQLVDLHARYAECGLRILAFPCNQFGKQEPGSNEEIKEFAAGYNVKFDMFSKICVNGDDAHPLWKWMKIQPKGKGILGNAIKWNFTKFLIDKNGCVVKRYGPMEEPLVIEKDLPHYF
inactive: [1] -0.037 | [2] -0.03 | [3] -0.01 | [4] 0.041 | [5] -0.008 | [6] -0.065 | [7] 0 | [8] -0.001 | [9] -0.033 | [10] -0.051 | [11] -0.011 | [12] -0.001 | [13] 0.01 | [14] 0.039 | [15] -0.024 | [16] -0.012 | [17] -0.009 | [18] 0.02 | [19] -0.011 | [20] 0.011

HSD17B10 (UniProt Q99714)
inactive: [1] -0.031 | [2] -0.013 | [3] 0.002 | [4] -0.049 | [5] 0.013 | [6] 0.022 | [7] -0.031 | [8] -0.008 | [9] 0 | [10] 0.026 | [11] 0 | [12] -0.044 | [13] -0.034 | [14] -0.001 | [15] -0.017 | [16] -0.01 | [17] 0.008 | [18] 0.013 | [19] -0.002 | [20] 0.005

GTF3C5 isoform 3 (UniProt Q9Y5Q8)
inactive: [1] -0.009 | [2] -0.01 | [3] -0.047 | [4] -0.014 | [5] -0.02 | [6] -0.002 | [7] -0.012 | [8] 0.063 | [9] -0.047 | [10] 0.02 | [11] 0.023 | [12] -0.023 | [13] -0.017 | [14] -0.018 | [15] 0.019 | [16] -0.063 | [17] -0.004 | [18] 0.05 | [19] -0.006 | [20] 0.005

GSTP1 (UniProt P09211)
Sequence of UniProt P09211 (P09211 whole entry, looked up): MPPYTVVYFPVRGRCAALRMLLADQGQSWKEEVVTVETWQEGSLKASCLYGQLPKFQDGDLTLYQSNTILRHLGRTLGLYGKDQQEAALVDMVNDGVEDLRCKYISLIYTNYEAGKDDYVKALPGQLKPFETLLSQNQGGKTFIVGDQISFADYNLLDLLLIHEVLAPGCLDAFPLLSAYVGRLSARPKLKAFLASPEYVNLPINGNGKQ
inactive: [1] -0.015 | [2] 0.021 | [3] -0.018 | [4] -0.025 | [5] 0.001 | [6] -0.035 | [7] -0.007 | [8] -0.006 | [9] 0.01 | [10] 0.003 | [11] 0.006 | [12] -0.001 | [13] -0.035 | [14] -0.003 | [15] -0.01 | [16] -0.016 | [17] 0.029 | [18] -0.029 | [19] -0.004 | [20] 0.01

IRF2BP1 (UniProt Q8IU81)
Sequence of UniProt Q8IU81 (Q8IU81 whole entry, looked up): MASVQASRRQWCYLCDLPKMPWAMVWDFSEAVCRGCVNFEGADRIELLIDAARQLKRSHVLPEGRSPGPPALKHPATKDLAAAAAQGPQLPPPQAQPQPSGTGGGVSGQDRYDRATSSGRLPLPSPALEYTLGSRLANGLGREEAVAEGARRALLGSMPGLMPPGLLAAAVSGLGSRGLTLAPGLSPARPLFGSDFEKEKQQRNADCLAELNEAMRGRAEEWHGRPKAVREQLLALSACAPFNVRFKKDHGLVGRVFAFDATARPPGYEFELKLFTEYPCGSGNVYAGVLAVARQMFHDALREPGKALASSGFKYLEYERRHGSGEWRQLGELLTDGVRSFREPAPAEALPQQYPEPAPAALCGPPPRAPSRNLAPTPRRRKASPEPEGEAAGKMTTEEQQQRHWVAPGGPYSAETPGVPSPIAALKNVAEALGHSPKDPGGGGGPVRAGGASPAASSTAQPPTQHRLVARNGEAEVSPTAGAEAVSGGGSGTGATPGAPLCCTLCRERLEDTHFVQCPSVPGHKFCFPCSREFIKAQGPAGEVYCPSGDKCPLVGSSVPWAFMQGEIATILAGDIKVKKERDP
inactive: [1] -0.01 | [2] 0.008 | [3] -0.052 | [4] -0.004 | [5] -0.086 | [6] 0.004 | [7] 0 | [8] 0.105 | [9] -0.1 | [10] 0.043 | [11] 0.018 | [12] 0.016 | [13] -0.082 | [14] -0.019 | [15] 0.032 | [16] -0.099 | [17] -0.124 | [18] 0.057 | [19] -0.03 | [20] 0.045

HNRNPLL (UniProt Q8WVV9)
Sequence of UniProt Q8WVV9 (Q8WVV9 whole entry, looked up): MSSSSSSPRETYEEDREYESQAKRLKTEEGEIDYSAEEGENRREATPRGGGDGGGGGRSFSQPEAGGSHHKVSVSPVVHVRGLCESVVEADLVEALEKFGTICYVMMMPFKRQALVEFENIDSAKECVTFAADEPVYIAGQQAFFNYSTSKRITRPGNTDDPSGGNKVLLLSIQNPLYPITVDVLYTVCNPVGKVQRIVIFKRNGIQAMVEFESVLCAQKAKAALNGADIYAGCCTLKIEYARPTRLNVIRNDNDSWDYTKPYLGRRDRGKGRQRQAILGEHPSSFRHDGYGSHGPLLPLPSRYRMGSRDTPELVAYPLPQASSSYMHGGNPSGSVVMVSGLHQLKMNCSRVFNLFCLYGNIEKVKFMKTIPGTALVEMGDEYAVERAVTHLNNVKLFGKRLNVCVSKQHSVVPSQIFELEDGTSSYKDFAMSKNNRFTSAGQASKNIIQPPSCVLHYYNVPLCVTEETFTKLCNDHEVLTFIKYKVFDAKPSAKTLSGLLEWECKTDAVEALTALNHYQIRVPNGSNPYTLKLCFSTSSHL
inactive: [1] 0.017 | [2] -0.026 | [3] -0.038 | [4] -0.01 | [5] -0.016 | [6] -0.031 | [7] 0 | [8] 0.01 | [9] -0.031 | [10] 0.027 | [11] -0.031 | [12] 0.009 | [13] -0.019 | [14] 0.008 | [15] -0.001 | [16] -0.063 | [17] -0.008 | [18] 0.001 | [19] 0.015 | [20] -0.013

INTS1 (UniProt Q8N201)
Sequence of UniProt Q8N201 (Q8N201 whole entry, looked up): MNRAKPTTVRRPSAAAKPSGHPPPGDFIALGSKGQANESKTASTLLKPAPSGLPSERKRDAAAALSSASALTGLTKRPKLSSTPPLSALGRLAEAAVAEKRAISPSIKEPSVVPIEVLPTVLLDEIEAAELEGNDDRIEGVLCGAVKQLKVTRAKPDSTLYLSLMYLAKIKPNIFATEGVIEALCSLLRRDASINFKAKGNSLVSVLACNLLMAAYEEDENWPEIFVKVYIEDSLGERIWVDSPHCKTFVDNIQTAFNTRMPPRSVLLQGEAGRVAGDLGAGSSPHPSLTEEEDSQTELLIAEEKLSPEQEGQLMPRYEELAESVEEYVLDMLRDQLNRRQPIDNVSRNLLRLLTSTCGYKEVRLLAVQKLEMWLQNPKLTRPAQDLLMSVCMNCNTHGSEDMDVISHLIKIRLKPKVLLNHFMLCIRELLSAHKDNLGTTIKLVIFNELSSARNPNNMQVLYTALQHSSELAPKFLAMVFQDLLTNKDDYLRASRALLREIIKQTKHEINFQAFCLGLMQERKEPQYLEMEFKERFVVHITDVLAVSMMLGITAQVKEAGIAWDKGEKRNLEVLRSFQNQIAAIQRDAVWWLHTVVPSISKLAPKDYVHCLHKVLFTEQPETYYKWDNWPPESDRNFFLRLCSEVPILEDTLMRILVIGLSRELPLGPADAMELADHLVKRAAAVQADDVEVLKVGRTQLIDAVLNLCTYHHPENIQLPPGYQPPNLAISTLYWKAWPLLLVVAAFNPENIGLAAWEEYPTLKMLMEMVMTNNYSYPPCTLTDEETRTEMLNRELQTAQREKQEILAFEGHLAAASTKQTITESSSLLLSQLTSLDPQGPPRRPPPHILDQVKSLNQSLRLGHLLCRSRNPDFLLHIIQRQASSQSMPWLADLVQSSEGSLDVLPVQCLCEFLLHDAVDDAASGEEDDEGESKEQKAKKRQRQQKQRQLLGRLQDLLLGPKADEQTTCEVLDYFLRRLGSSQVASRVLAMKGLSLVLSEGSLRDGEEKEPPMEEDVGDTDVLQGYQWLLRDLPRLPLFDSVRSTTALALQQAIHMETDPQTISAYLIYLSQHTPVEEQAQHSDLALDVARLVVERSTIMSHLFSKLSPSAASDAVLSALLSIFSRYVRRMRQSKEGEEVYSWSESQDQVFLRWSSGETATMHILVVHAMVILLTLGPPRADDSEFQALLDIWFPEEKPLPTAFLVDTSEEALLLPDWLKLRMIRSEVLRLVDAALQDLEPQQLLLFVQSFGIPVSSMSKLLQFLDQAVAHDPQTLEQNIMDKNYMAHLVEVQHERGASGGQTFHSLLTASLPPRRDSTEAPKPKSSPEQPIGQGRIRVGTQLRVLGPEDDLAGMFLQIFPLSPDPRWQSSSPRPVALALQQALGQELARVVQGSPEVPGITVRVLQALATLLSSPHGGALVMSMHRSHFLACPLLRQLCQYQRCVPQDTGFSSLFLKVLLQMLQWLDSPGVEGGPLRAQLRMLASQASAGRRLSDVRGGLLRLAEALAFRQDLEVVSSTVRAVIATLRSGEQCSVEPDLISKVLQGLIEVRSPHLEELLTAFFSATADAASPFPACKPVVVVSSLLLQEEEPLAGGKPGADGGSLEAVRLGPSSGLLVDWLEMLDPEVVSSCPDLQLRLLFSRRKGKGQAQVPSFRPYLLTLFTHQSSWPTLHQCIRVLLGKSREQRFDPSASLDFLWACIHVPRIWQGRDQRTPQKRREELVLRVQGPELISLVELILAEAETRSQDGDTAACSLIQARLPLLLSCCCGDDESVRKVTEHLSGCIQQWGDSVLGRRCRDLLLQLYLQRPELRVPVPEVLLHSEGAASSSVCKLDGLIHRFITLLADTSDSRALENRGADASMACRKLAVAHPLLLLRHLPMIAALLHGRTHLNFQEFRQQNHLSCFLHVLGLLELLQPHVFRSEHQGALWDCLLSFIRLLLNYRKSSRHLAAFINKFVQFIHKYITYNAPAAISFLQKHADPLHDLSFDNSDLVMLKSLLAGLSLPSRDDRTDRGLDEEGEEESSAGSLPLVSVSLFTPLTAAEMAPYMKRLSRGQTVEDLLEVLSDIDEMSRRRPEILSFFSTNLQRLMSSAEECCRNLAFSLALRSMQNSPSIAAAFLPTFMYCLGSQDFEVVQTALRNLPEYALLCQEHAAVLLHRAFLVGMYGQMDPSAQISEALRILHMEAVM
inactive: [1] -0.051 | [2] -0.011 | [3] -0.067 | [4] 0.05 | [5] -0.04 | [6] -0.136 | [7] 0.007 | [8] -0.001 | [9] -0.164 | [10] 0.031 | [11] -0.041 | [12] 0.012 | [13] -0.087 | [14] 0.035 | [15] 0.028 | [16] -0.01 | [17] 0.017 | [18] 0.016 | [19] -0.038 | [20] 0.011

KBTBD2 (UniProt Q8IY47)
Sequence of UniProt Q8IY47 (Q8IY47 whole entry, looked up): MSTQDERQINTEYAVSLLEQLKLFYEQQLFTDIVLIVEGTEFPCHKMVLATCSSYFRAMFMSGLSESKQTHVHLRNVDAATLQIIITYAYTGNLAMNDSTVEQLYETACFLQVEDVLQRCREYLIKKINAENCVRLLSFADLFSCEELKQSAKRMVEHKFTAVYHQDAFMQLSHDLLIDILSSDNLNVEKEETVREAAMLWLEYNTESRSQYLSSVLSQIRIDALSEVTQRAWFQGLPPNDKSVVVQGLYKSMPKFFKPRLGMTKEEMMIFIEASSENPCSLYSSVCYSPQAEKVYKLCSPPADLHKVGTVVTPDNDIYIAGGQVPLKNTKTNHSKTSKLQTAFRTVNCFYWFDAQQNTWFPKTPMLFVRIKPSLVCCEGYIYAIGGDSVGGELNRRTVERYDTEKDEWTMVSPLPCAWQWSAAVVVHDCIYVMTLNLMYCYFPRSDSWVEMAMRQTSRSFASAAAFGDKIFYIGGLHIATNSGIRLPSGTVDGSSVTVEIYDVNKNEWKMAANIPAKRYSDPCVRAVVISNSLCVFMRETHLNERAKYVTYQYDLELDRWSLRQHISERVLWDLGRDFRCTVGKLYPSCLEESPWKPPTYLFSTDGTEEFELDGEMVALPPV
inactive: [1] -0.036 | [2] -0.019 | [3] -0.073 | [4] -0.139 | [5] -0.01 | [6] 0.124 | [7] -0.056 | [8] -0.005 | [9] -0.07 | [10] 0.138 | [11] 0.014 | [12] -0.005 | [13] 0.012 | [14] 0.006 | [15] 0.028 | [16] -0.178 | [17] -0.018 | [18] 0.007 | [19] 0.009 | [20] -0.202
